Compounds with a hit are over-represented: about 2.2% of the library has one in this group of screens.
Hsp70 act: Hsp70 transcriptional activation, primary screen; HeLa Hsp70 promoter luciferase reporter, luminescence; scaled: vehicle 0, proteasome-inhibitor control 100%; activation, % at 10 µM; actives 0.04% (n = 200,000); AID 1203;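 active = activation above the mean across all tested compounds plus 3 SD, cutoff set per campaign, cut at about 5.5% in these data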;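 also: 100% = MG132 at 30 µM as the positive control and 0% = DMSO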
SMARCA2 act: activators of SMARCA2 function; AID 652017; actives 1% (n = 370,000); activation, % at 9.1 µM; MG213 cells, MMTV-luciferase reporter, dexamethasone, overnight; in the data active = activation above about 7.8%;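 also: 0% = vehicle wells and 100% = reference activator wells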
GAA850 FXN act: increases GAA850 frataxin promoter reporter activity | HEK293 lucGAA850 FXN promoter luciferase reporter, 24 h; percent of 10 µM SAHA response | actives 0.56% (n = 360,000) | activation, % at 6 µM;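 active = activation above the average of all compounds screened plus 3 SD, cutoff fixed separately per campaign, cut at about 7.5% in these data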;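 also: 0% = DMSO wells and 100% = 10 µM SAHA wells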
GalR3 antag: blocks the human galanin receptor 3; O60755; HEK293 GalR3-CNG cAMP membrane potential fluorescence; galR3 body fused to GalR1 C-terminus; inhibition, % at 3 µM; actives 0.44% (n = 360,000);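 active = inhibition above the screen-wide average plus 3 SD, cut at about 13% in these data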;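 also: forskolin and galanin both at EC90 stimulate the cells; cAMP rise reported by CNG channel membrane potential dye signal; 0% = forskolin plus galanin with DMSO and 100% = forskolin alone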
Target sequence (O60755 1-299 limits assumed): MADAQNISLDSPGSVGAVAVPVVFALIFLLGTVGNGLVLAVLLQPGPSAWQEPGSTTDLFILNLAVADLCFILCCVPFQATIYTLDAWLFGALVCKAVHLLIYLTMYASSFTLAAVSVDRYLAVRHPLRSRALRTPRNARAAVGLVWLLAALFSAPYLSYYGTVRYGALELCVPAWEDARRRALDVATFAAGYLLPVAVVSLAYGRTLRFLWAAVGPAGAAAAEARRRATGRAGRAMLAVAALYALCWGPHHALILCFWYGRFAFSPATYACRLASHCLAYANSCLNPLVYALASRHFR
HIF activator: HIF pathway transcriptional activation; U2OS HRE-luciferase reporter, luminescence; normalized: DMSO 0%, desferrioxamine 100%; actives 0.32% (n = 300,000); activation, % at 7.5 µM (by protocol);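 active = mean activation of at least 10% of the iron chelator positive control signal, with at least half of replicates also reaching 10%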
Active calls of the source: *; . = not tested or not shown.

SMILES	Hsp70 act	SMARCA2 act	GAA850 FXN act	GalR3 antag	HIF activator
COc1cc(NC(=O)c2onc(C)c2Cl)c(OC)cc1Cl	-0.3	7.9*	0.0	0.6	0.1
O=C(c1cccc(NC2=NC3CS(=O)(=O)CC3S2)c1)N1CCN(c2cccc(Cl)c2)CC1 (stereo not given)	.	-0.6	-0.6	.	0.0
Cc1cc(O)c(C(=O)/C=C/c2ccc(Cl)cc2)c(=O)o1	.	1.4	3.6	-8.1	2.0
O=C(CSc1ncnc2c1oc1ccccc12)Nc1ccccc1F	-0.1	0.7	-1.5	-0.9	-0.1
Cc1occc1-c1n[nH]c(=S)n1C	-0.2	-4.7	1.5	13.1*	0.0
COc1ccc(/C(C)=N/NC(=O)c2cccc(S(=O)(=O)N3CCCC3)c2)c(O)c1	.	-3.9	-5.0	-3.3	33.4*
Nc1ccc(C(=O)N/N=C\c2cc(N=Nc3cccc4ccccc34)ccc2O)cc1	-0.5	-2.1	-12.5	-6.4	13.6*
CCOc1ccc(OCc2ccc(C(=O)NN=Cc3ccc[nH]3)cc2)cc1	.	-6.2	-5.8	56.5*	.
CCCCCCCCN1C(=O)[C@@H](CC(=O)NCc2ccc(OC)c(OC)c2)C[C@@]2(C(=O)OC)C1=C[C@H](C(C)C)O[C@@H]2C1CC1	.	-3.1	.	.	.
COc1cccc(C(=O)N(c2ccc(C)cc2)C2C=CS(=O)(=O)C2)c1 (stereo not given)	-0.3	7.9*	-0.8	-6.6	-0.5
COc1ccccc1C(NC(C)=O)c1cc(Cl)c2cccnc2c1O (stereo not given)	.	-1.3	-1.6	-9.4	0.4
CC(=O)N1c2ccc(S(=O)(=O)NCCc3ccccc3)cc2CC1C (stereo not given)	.	-2.2	0.2	-7.4	18.0*
C=CCN1[C@H](CC(C)C)COc2cc(N3CCCC3)ccc2S1(=O)=O	.	-2.2	.	.	.
CN1CCC2(CC1)N=C(c1ccc(F)cc1)C(=S)N2C(=O)c1ccc(C(C)(C)C)cc1	-0.4	-0.9	1.3	-4.7	191.2*
CN(C)C(=O)c1cn(-c2ccc(Cl)cc2)c(=O)c2ccccc12	-0.2	-3.9	-1.9	-4.8	-0.2
Nc1nc2ccccc2[nH]1	.	2.3	1.8	-8.8	0.7
COC(=O)[C@]12C[C@H](CC(=O)N3CCCC3)C(=O)N(Cc3ccco3)C1=C[C@H](C(C)(C)C)O[C@@H]2C	.	-0.1	.	.	.
CC(=O)N1c2ccc(S(=O)(=O)N3CCC(C(=O)NCc4ccc(Cl)cc4)CC3)cc2CC1C (stereo not given)	.	-5.2	-1.7	-1.4	-0.5
COC(=O)c1cc(S(=O)(=O)N2CCN(c3cccc(C(F)(F)F)c3)CC2)cn1C	.	-0.2	.	.	.
CCCOc1ccc(NC(=O)C2CC(=O)N/C(=N/N=C(C)/C=C/c3ccc(N(C)C)cc3)S2)cc1 (stereo not given)	-0.1	9.3*	-0.3	-5.4	1.1
CC(C)NC(=O)N[C@H]1C[C@@H]2O[C@H](CO)CC[C@@H]2O[C@@H]1CCc1ccc(-c2ccc(F)cc2)cc1	.	-2.5	.	.	.
Oc1ccc(CN2CCc3ccccc3C2)c2cccnc12	-0.2	-3.1	-6.2	-4.1	158.8*
CCCCCC[C@H](CC)CN(C(=O)Oc1ccccc1)c1ccccc1	.	-4.3	.	.	.
COc1ccc(C(=O)C2(C(=O)NCc3ccccc3)CC(c3ccccn3)=NO2)cc1 (stereo not given)	.	-3.4	.	.	.
COC(=O)[C@H](CC(C)C)N(CCCc1cn(CC2CCCCC2)nn1)S(=O)(=O)c1ccc(F)cc1Br	.	-3.9	.	.	.
SMILES	Hsp70 act	SMARCA2 act	GAA850 FXN act	GalR3 antag	HIF activator
Cc1cccc(-c2cccc3c4c([nH]c23)[C@@H]2C[C@H](N(C)C(=S)Nc3ccc(C#N)cc3)[C@H]([C@H](C)O)CN2CC4)c1	.	-6.7	.	.	.
CCCCC(=O)NC(c1ccc(Cl)cc1)c1ccc2cccnc2c1O (stereo not given)	.	-1.7	-8.8	-10.5	86.3*
Cc1ccccc1CN1CCCCC(NC(=O)Nc2ccccc2)C1=O (stereo not given)	.	-2.9	.	.	.
COc1cc(C(=O)N2CCN(C(=O)Cc3ccccc3)CC2)cc(OC)c1OC	-0.2	1.2	-1.2	4.1	13.3*
Cc1cc(NC(=O)COc2cc(F)cc(F)c2)n(-c2ccccc2)n1	.	5.1	.	.	.
O=C(OCC(=O)N1CCCC1)c1c[nH]c2ccccc12	.	6.9	2.0	-4.9	.
N#C/C(=C(/O)CCl)c1nnc2n1CCCCC2	-0.1	-3.9	4.0	-5.0	0.0
O=C(OCc1cn(Cc2ccc(F)cc2)nn1)N1CCOCC1	.	-1.4	.	.	.
Nc1ccccc1Sc1nc2ccccc2[nH]1	0.1	9.2*	1.8	1.3	0.5
CCCCCCCCCCn1ccc(=N)cc1	.	-12.4	-8.8	97.0*	-2.1
CC(C)COc1ccc(C(=O)Nc2ccc([N+](=O)[O-])cc2)cc1	0.6	.	2.6	.	15.2*
CC(C)(C)C(=O)OCc1nc(-c2ccc(F)cc2)cs1	.	7.9*	2.2	-4.7	3.5
CN(CC(=O)Nc1ccc(F)c(F)c1F)C(=O)/C=C/c1ccc(Cl)cc1	-0.3	-1.7	0.4	-0.1	224.9*
CCOc1ccccc1NC(=O)CSc1ncnc2c1oc1ccccc12	-0.1	-2.5	-0.7	-5.9	69.0*
CCCCN(C(=O)NC(=O)Nc1nc2ccc(OC)cc2s1)S(C)(=O)=O	-0.3	3.8	9.5*	0.8	1.8
CC(=O)NC(c1ccc(Cl)cc1Cl)c1ccc2cccnc2c1O (stereo not given)	.	-3.4	-7.9	-6.4	246.1*
Cc1nc(-n2[nH]c3c(c2=O)CCCC3)[nH]c(=O)c1Cc1ccccc1	0.1	2.8	-2.7	-2.8	12.5*
Cc1oc(-c2ccc(Cl)cc2)cc1C(=O)/C(C#N)=C/Nc1cccc(OC(F)(F)F)c1	.	0.0	0.1	-2.2	43.3*
C=CCN1C(=O)[C@@H](CC(=O)NCc2cccs2)[C@]2(C(=O)OC)CCCCC=C12	.	-5.0	.	.	.
CC(C)(C)c1ccc(-c2cn(C[C@H](Cc3ccccc3)n3c(=O)c4ccccc4n3Cc3ccno3)nn2)cc1	.	-3.5	.	.	.
COc1cccc(CNC(=O)Cn2c(-c3ccccc3)cc(C(C)=O)c2C)c1	.	-6.5	.	.	.
Cc1ccc(C(=O)OCn2ncc(Cl)c(Cl)c2=O)cc1	87.7*	-10.0	-16.9	-0.2	-3.5
CCCC(=O)NC(c1ccc(Cl)cc1)c1ccc2cccnc2c1O (stereo not given)	.	-3.7	-8.2	-12.3	92.2*
CN(C)c1ccc(/C=C/c2ccc3c4ccccc4ccc3[n+]2-c2ccccc2)cc1	0.3	-9.8	-14.1	17.5*	.
CCCCc1nnn2c1C1c3cc(Br)ccc3CCN1C(=O)C2 (stereo not given)	.	1.8	.	-9.2	.
COc1ccc2c(c1)[C@@]1(OCCC=C[C@H]1C)C(=O)N2Cc1ccccc1C(F)(F)F	.	-3.5	.	-8.5	.
Cc1ccc(C(=O)C[n+]2cc(-c3ccc(C)cc3)n3c2CCCCC3)cc1	-0.2	-7.3	-6.7	19.9*	0.0
O=C(Cn1nnc(-c2ccncc2)n1)Nc1ccc(Oc2ccccc2)cc1	.	-5.2	.	.	.
CC1CCN(Cc2nnnn2CCCC(=O)NCCc2cnn(C)c2)CC1	.	-1.3	1.2	-5.3	67.0*
N#C/C(=C\c1ccc2c(c1)OCO2)C(N)=S	.	1.6	1.9	-2.9	0.0

Screening data as filed in PubChem BioAssay.
